# The full ranking holds about 33,000 sequences; the median of “E-score (-0.5 to 0.5)” is about -0.056, and the highest 2% start at about 0.38. What follows is part of a selection rich in the highest values, with near analogues and random picks from the rest.
# Target: Stb4 (UniProt P50104)
# Experiment: PBM E-score (8-mer binding enrichment) (E-score (-0.5 to 0.5)); higher = stronger / more preferred TF binding
# Conditions: protein concentration: 200 nM; construct: GST-DNA-binding domain
# Procedure: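 Universal 'all 10-mer' protein binding microarrays (Agilent AMADID 015681) probed with GST-tagged S. cerevisiae TFs (full-length or DBD) made by in vitro transcription/translation (PURExpress), about 100-200 nM. Bound TF was detected with fluorescent anti-GST. Each ungapped 8-mer (which stands for itself and its reverse complement) is scored by the PBM enrichment score (E-score), a modified Wilcoxon-Mann-Whitney statistic from -0.5 to +0.5, computed with the Universal PBM Analysis Suite. Scale: above 0.35 generally sequence-specific binding.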
# UniProt P50104, sequence (P50104 whole entry): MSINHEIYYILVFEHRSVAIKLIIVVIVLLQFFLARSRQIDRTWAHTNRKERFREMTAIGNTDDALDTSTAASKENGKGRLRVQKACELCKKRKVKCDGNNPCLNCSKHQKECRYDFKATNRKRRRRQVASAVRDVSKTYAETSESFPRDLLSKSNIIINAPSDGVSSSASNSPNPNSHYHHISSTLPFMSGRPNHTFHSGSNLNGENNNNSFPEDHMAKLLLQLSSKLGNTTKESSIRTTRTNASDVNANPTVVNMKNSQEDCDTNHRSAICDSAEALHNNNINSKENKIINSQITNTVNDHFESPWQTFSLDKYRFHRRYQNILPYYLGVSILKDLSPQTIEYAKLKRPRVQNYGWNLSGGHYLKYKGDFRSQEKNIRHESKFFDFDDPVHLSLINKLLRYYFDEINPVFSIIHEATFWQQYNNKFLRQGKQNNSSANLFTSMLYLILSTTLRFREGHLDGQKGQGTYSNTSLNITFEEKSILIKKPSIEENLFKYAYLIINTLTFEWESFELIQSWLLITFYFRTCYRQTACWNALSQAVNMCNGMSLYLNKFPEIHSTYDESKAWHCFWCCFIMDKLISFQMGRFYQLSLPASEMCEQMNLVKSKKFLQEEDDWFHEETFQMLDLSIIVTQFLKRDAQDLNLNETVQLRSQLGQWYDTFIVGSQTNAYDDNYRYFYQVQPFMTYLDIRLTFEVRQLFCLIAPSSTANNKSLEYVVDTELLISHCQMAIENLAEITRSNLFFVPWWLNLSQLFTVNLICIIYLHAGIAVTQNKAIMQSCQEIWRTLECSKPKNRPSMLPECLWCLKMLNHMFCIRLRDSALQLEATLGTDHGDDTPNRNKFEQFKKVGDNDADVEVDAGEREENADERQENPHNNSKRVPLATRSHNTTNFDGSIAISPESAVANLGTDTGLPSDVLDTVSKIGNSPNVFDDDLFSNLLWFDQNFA
row,Sequence,PBM E-score
1,CATGTTCC,0.115
2,GTGATCTA,-0.0262
3,AAAGTCGC,0.0621
4,GAAACAGA,-0.0644
5,CCCCGAGC,0.371
6,AGCTTCGA,-0.189
7,AGATACTG,-0.169
8,ACGAACGC,-0.15
9,TCGCGTAA,0.0292
10,CAATGCGG,0.0433
11,ACCCAATG,-0.174
12,ACTCGTCT,-0.126
13,CCGGATCA,0.383
14,ACTTCCGG,0.411
15,AACCCGCA,0.156
16,ACGTTTTC,0.0722
17,CATCCGGA,0.406
18,CATCCGAG,0.481
19,AGCCCGGA,0.361
20,CAGAGAAA,-0.173
21,CTAGCCCC,-0.0513
22,AGGACCGC,-0.0222
23,ATTACCAG,-0.105
24,ACATCGAC,-0.0835
25,AGTCGGCC,0.168

row,Sequence,PBM E-score
1,ACGAGGCC,-0.0545
2,ATCCGGAC,0.336
3,GATCGGCC,0.218
4,GGGAAGGA,0.0823
5,CCTTCCGA,0.451
6,ATCGGAAA,0.424
7,GAATCCAC,-0.134
8,GCGGTGCA,-0.283
9,ACGAATTC,-0.192
10,TCCCGGCA,0.298
11,CCAAAGTA,0.0417
12,AAGCTTGC,-0.209
13,TAAAACAA,-0.199
14,CCGGCACG,0.293
15,GGCCGAAA,0.319
16,GGATCCGA,0.459
17,CACTCGTA,-0.292
18,GCTCGGTA,0.416
19,AACCGGGG,0.164
20,GACCGAGA,0.339
21,ATACCGAC,0.167
22,CGCGAGAC,-0.0463
23,GTTTGCAA,-0.113
24,GACCCGGA,0.323
25,TAGGATAA,-0.0915

row,Sequence,PBM E-score
1,CGTGGGGC,-0.121
2,GAATGGTC,0.0599
3,ACACCGTG,0.106
4,ATAGTCGC,-0.076
5,ACCTCGTA,0.0536
6,CCCTTCGG,0.401
7,GGGAAGCA,0.0636
8,ATTCTGCG,-0.0218
9,ACCGAGTA,0.321
10,CCTCCGGC,0.295
11,CGCCTCCC,-0.0433
12,AGCCGAAG,0.391
13,CACTGTGA,-0.018
14,CACAGCTC,-0.18
15,ATTCGGTA,0.36
16,ACACGAGA,-0.19
17,AACGAGGT,-0.293
18,AGTTCGTG,-0.157
19,AACGATAT,-0.0769
20,CTCGAGAG,-0.201
21,CGATCGGA,0.322
22,AGTAGATA,-0.0337
23,CGCGGCCG,0.136
24,ACCACTAA,-0.0511
25,CTCTCGAA,-0.356

row,Sequence,PBM E-score
1,GAAGCCGA,0.401
2,CCGAGTTC,0.396
3,ACGATCCA,-0.0732
4,AGCTCGCG,-5e-05
5,CTCCGACC,0.315
6,GCCTGCAA,-0.18
7,TGGCCGAA,0.251
8,AATCGGTA,0.205
9,CTAACCGA,0.401
10,CCAATATC,0.137
11,CTTCGAGA,-0.257
12,AAATGCGC,-0.041
13,AGGCCTCG,0.221
14,ATCTCGAG,-0.0973
15,AACTTAGT,0.0161
16,CCGAATCG,0.405
17,ATGGGCGC,-0.158
18,ATATCCAG,-0.114
19,TCATCCGA,0.473
20,CGACCCGA,0.4
21,ATTTCGGG,0.39
22,CTCCCCGA,0.282
23,CCCTATGC,-0.0929
24,ACCTTCGA,-0.171
25,GTCTGCTA,-0.0233

row,Sequence,PBM E-score
1,CACCATGG,-0.29
2,CACTTGAG,-0.265
3,AGTTCGGG,0.426
4,TCTCGGAA,0.479
5,GCAGCCGC,0.154
6,ATGCCGAC,0.333
7,CCACGGAA,0.354
8,GGAGTGTA,0.0839
9,CGCGAGCC,0.143
10,TCGAGGCA,-0.187
11,CTGGCTGC,-0.108
12,ACGAAATA,-0.111
13,CCCCGACA,0.16
14,CATCTCGC,-0.0526
15,ATTTCCTG,-0.0528
16,AGAGTGCG,-0.164
17,TATTCGAA,-0.2
18,CCCGGAGG,0.206
19,GTATCCTA,-0.107
20,AAGAGGCA,-0.186
21,ACCGGAAA,0.384
22,AAAGGGTC,-0.0434
23,GTCTCCGA,0.352
24,CATGGGCG,-0.0118
25,ACCCCGGA,0.232

row,Sequence,PBM E-score
1,CTCCGAAC,0.427
2,CGCGAACC,0.166
3,ACGTTCCA,-0.0774
4,GCGTCGGA,0.449
5,CCCGGACG,0.163
6,CCATTGGA,-0.213
7,CCTCGGCG,0.411
8,TGGAATAA,0.072
9,CTATCGGC,0.26
10,CTCGGGAC,0.45
11,ATGATTCG,0.0336
12,CCTCGGGC,0.288
13,CTCGAATA,0.0163
14,AGTCCCCA,-0.364
15,ATTGGTAA,-0.137
16,ATGGATAC,0.0478
17,CAGTTCGA,-0.262
18,CCGAGCTC,0.435
19,GTAGCCGA,0.4
20,ACCTGGTG,-0.0216
21,AGGTGCTC,-0.148
22,CCAGACGG,-0.0564
23,AATCCGTG,0.172
24,GGAGTATA,0.235
25,CCAGATAC,-0.122

row,Sequence,PBM E-score
1,AGTTTTCG,0.152
2,GACCCGCC,0.0652
3,AACTTCGT,-0.177
4,CCAGGTCG,-0.247
5,GGTCGGCA,0.353
6,GTCGGTAA,0.333
7,CTGCTAAC,-0.0715
8,CGATCCGC,0.325
9,CTTCGGGC,0.291
10,ATTCACAA,-0.0973
11,ATCGGATA,0.467
12,ACTTTCGC,-0.239
13,CGAGTGAC,-0.0128
14,GTCGTGAA,-0.19
15,ACTCGGCT,0.414
16,AGTTCGGA,0.442
17,CCGAGCAC,0.413
18,AGCCTAGG,-0.0301
19,ATATAGCA,-0.202
20,CGCGGAAA,0.316
21,CTTTCGTC,-0.0646
22,CCCGAACG,0.378
23,CGGGAAGA,0.401
24,AAGTCGGA,0.372
25,AGCCGAAT,0.426
